This is an account of results in PubChem BioAssay (NCI).

This is part of a sample that, as a whole, favours compounds with a hit. Of some 83,000 tested, about 20% had one in any assay.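 Interpretation: 100, growth as untreated; towards 0, rising growth inhibition; 0, no net growth; 0 to -100, cell death. Compounds scoring below 10 were considered active.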 A number with no mark means an inactive call. Calls of active or inactive are those of the source.

Some test systems named below: SK-MEL-2 melanoma; EKVX NSCLC; SN12C renal; UO-31 renal; TK-10 renal; ACHN renal; CAKI-1 renal; A498 renal; CCRF-CEM leukemia; MOLT-4 leukemia; OVCAR-8 ovarian; OVCAR-5 ovarian; OVCAR-4 ovarian; SK-OV-3 ovarian; IGROV1 ovarian; OVCAR-3 ovarian; HS 578T breast; NCI/ADR-RES ovarian; SR leukemia; RPMI-8226 leukemia.
Holding throughout (experiment): NCI-60 one-dose screen, 48 h (100 = growth as untreated, 0 = no growth, -100 = all killed)
Holding throughout (conditions): 10 µM unless noted

As to `O=C(CSc1nnc(-c2ccc(NC(=O)c3cccnc3)cc2)o1)Nc1cccc(Br)c1`, the growth was 96.5% in the experiment on SK-MEL-2 melanoma; 88.3% with EKVX NSCLC; 51.1% in the experiment with SN12C renal; 95.9% with UO-31 renal; 121% with TK-10 renal; 99.2% with ACHN renal. The growth with CAKI-1 renal is 82.6%; in the experiment on A498 renal, 96.2%; with CCRF-CEM leukemia it was 72.2%; in the experiment with MOLT-4 leukemia, 84.5%; with OVCAR-8 ovarian it was 88.7%; in the experiment with OVCAR-5 ovarian it was 99.3%. Besides, the growth with OVCAR-4 ovarian was 93.8%; in the experiment on SK-OV-3 ovarian it was 110%; in the experiment on IGROV1 ovarian, 80.5%; in the experiment on OVCAR-3 ovarian it was 107%; with HS 578T breast it was 90.6%; in the experiment on NCI/ADR-RES ovarian, 93.8%.
As to `Cc1cc(NCCCCNc2ccnc3cc(Cl)ccc23)nc(Nc2ccc(C(=O)N3CCCCC3)cc2)n1`, the growth was -63.1% (active) with SK-MEL-2 melanoma; 41.1% in the experiment on EKVX NSCLC; 29.6% with SN12C renal; 33.5% with UO-31 renal; -49.2% (active) in the experiment on TK-10 renal; -4.47% (active) in the experiment with ACHN renal. Also, the growth in the experiment on CAKI-1 renal was 79.5%; in the experiment with A498 renal, 53.4%; in the experiment on CCRF-CEM leukemia it was -20% (active); in the experiment on SR leukemia, -29% (active); in the experiment with RPMI-8226 leukemia, -35.8% (active); in the experiment on OVCAR-8 ovarian, 7.65% (active). Besides, the growth in the experiment with OVCAR-5 ovarian was 82.7%; in the experiment on OVCAR-4 ovarian, 34.8%; in the experiment with SK-OV-3 ovarian it was 97.2%; in the experiment with IGROV1 ovarian it was 29.8%; in the experiment on OVCAR-3 ovarian it was 8.51% (active); in the experiment on HS 578T breast, -28.9% (active). In the experiment on NCI/ADR-RES ovarian, the growth is 47.5%.
`COc1ccc(-c2nc(SCCC(C)C)nc(N/N=C\c3cccc(Cl)c3)c2C#N)cc1`: the growth in the experiment with SK-MEL-2 melanoma is 98.3%; with EKVX NSCLC it was 77.3%; in the experiment with SN12C renal, 41.9%; in the experiment with UO-31 renal it was 48.9%; in the experiment on TK-10 renal, 47.1%; in the experiment with ACHN renal, 17.9%. Besides, the growth is 61% in the experiment on CAKI-1 renal; 42.5% in the experiment with A498 renal; 50% in the experiment on CCRF-CEM leukemia; 74.7% with MOLT-4 leukemia; 57.7% with OVCAR-8 ovarian; 84.3% in the experiment with OVCAR-5 ovarian. The growth in the experiment on OVCAR-4 ovarian is -13.4% (active); in the experiment with SK-OV-3 ovarian, 84%; in the experiment with IGROV1 ovarian, 76.2%; in the experiment with OVCAR-3 ovarian, 38.5%; in the experiment on HS 578T breast it was 20.7%; with NCI/ADR-RES ovarian, 79.2%.
As for `O=c1c2cc(F)ccc2sc2c(Nc3cccnc3)nc3ccccc3c12`, the growth with SK-MEL-2 melanoma is 109%; in the experiment with EKVX NSCLC, 83.2%; in the experiment with SN12C renal, 93.4%; in the experiment with UO-31 renal, 79.7%; in the experiment with TK-10 renal, 96.3%; in the experiment on ACHN renal, 73.5%. The growth with CAKI-1 renal is 69.1%; with A498 renal, 79.5%; in the experiment on CCRF-CEM leukemia it was 28.2%; with MOLT-4 leukemia, 4.56% (active); in the experiment with OVCAR-8 ovarian it was 89.1%; in the experiment with OVCAR-5 ovarian, 57.8%. In addition, the growth in the experiment with OVCAR-4 ovarian was 105%; in the experiment with SK-OV-3 ovarian, 93.9%; in the experiment with IGROV1 ovarian, 73.7%; with HS 578T breast, 74%; in the experiment on NCI/ADR-RES ovarian, 90.4%.
For the molecule `O=C1/C(=C\c2c[nH]c3ccccc23)c2ccccc2N1c1c(Cl)cccc1Cl`, the growth with SK-MEL-2 melanoma was 15.8%; in the experiment with EKVX NSCLC it was -5.29% (active); with SN12C renal, -29.6% (active); in the experiment on UO-31 renal, 20.7%; with TK-10 renal, -29.4% (active); with ACHN renal, 3.26% (active). Also, the growth in the experiment on CAKI-1 renal is -38.6% (active); with A498 renal it was 19.2%; in the experiment on CCRF-CEM leukemia, 11.6%; in the experiment with MOLT-4 leukemia, -13.1% (active); in the experiment with OVCAR-8 ovarian, 8.34% (active); in the experiment with OVCAR-5 ovarian, -35.9% (active). For the same molecule, the growth is 25% in the experiment on OVCAR-4 ovarian; 22.7% in the experiment with SK-OV-3 ovarian; 23.9% in the experiment on IGROV1 ovarian; -27.8% (active) with OVCAR-3 ovarian; -11.4% (active) in the experiment with HS 578T breast; -8.2% (active) in the experiment with NCI/ADR-RES ovarian.
As to `NCCCNc1nc2ccccc2c2c(=O)c3cccc(Cl)c3sc12`, the growth with SK-MEL-2 melanoma is 99.4%; in the experiment on EKVX NSCLC, 31.2%; in the experiment on SN12C renal, 21.1%; with UO-31 renal, 3.93% (active); with TK-10 renal it was 58%; in the experiment with ACHN renal, 7.6% (active). Also, the growth in the experiment on CAKI-1 renal is 17.1%; with A498 renal it was 65.2%; in the experiment on CCRF-CEM leukemia, 2.48% (active); in the experiment on MOLT-4 leukemia, -23.4% (active); in the experiment with OVCAR-8 ovarian it was -16.2% (active); in the experiment on OVCAR-5 ovarian, 50%. For the same molecule, the growth in the experiment with OVCAR-4 ovarian was 38.2%; in the experiment on SK-OV-3 ovarian it was 73%; in the experiment on IGROV1 ovarian, 7.81% (active); in the experiment with HS 578T breast, 28.1%; in the experiment on NCI/ADR-RES ovarian, 29.2%.
For the molecule `O=C(/C=C/c1cccc(O)c1)c1cccc(-n2cc(-c3ccc4ccccc4c3)[nH]c2=O)c1`, the growth is 84.4% with SK-MEL-2 melanoma; 11.2% with EKVX NSCLC; 5.36% (active) with SN12C renal; 35.5% in the experiment on UO-31 renal; -5.34% (active) in the experiment with TK-10 renal; -40.7% (active) in the experiment with ACHN renal. Moreover, the growth in the experiment with CAKI-1 renal is -1.58% (active); in the experiment on A498 renal, 91.9%; in the experiment with CCRF-CEM leukemia, 1.72% (active); with MOLT-4 leukemia it was -1.37% (active); with OVCAR-8 ovarian, 13.5%; in the experiment with OVCAR-5 ovarian, -42.6% (active). Also, the growth is -76.2% (active) in the experiment with OVCAR-4 ovarian; 19.6% in the experiment with SK-OV-3 ovarian; 85.7% in the experiment on IGROV1 ovarian; -73.2% (active) in the experiment on OVCAR-3 ovarian; -11% (active) with HS 578T breast; -39.3% (active) in the experiment with NCI/ADR-RES ovarian.
In the case of `CCCc1cc2c(=O)c(C(=O)OC)c[nH]c2cc1N(CC)CC`, the growth was 93.9% in the experiment with SK-MEL-2 melanoma; 106% in the experiment with EKVX NSCLC; 94.7% in the experiment with SN12C renal; 82.6% in the experiment on UO-31 renal; 101% in the experiment with TK-10 renal; 92.7% with ACHN renal. Moreover, the growth in the experiment with CAKI-1 renal was 94.9%; with A498 renal, 107%; in the experiment with CCRF-CEM leukemia, 88.2%; with MOLT-4 leukemia, 98.2%; in the experiment on RPMI-8226 leukemia it was 82.5%; with OVCAR-8 ovarian it was 102%. Also, the growth was 101% with OVCAR-4 ovarian; 100% with SK-OV-3 ovarian; 95.3% in the experiment with OVCAR-3 ovarian; 123% in the experiment on HS 578T breast; 99% in the experiment with NCI/ADR-RES ovarian.
